What all share (set-up): scale not given: direction of the effect not stated beside the values
In test [1] the target is Protein translocase subunit SecA (Escherichia coli (strain K12)) (UniProt P10408). Briefly: Assay to Identify E. coli SecA ATPase Inhibitors. It counts as functional. Conditions: 30 µM.
For test [2], the target named is T1, Ubiquitin-activating enzyme e1, putative (Leishmania donovani (strain BPK282A1)) (UniProt E9BSI1).
T1 sequence (whole entry): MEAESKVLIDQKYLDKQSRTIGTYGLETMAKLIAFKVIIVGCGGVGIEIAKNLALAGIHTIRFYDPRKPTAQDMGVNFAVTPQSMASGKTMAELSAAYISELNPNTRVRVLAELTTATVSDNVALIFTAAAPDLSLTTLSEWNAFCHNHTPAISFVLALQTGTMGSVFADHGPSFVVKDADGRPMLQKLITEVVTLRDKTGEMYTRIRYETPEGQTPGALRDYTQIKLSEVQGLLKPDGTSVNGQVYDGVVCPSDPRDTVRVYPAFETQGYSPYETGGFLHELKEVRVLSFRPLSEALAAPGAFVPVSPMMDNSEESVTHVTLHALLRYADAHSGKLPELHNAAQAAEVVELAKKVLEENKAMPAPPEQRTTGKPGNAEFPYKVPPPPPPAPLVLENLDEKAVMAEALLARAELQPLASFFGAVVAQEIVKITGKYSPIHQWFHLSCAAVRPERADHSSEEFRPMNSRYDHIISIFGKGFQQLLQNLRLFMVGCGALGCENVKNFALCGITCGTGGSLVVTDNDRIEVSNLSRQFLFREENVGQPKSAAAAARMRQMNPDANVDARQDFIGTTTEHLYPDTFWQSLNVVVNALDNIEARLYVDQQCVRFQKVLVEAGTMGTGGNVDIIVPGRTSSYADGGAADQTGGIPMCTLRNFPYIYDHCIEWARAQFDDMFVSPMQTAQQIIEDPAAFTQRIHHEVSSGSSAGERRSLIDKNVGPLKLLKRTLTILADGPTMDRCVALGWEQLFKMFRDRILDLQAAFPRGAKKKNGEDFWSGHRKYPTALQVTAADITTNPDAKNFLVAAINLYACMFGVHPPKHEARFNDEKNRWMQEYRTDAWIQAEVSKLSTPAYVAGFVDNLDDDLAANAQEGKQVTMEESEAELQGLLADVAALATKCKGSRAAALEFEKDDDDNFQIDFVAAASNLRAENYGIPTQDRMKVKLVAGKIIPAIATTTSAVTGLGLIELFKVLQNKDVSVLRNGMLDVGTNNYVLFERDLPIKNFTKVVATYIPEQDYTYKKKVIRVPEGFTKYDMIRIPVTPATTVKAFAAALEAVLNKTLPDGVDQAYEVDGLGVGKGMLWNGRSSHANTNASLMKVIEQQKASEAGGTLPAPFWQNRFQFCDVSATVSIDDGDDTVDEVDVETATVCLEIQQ
Kind of test: Leishmania donovani Ubiquitin Activating Enzyme (LdE1). It is filed as functional. Particulars: 30 µM.

The target in test [3] is AMP-activated protein kinase, AMPK (Homo sapiens) (UniProt P54646+O43741+P54619+Q9UGJ0+Q9Y478+Q13131+Q9UGI9). Kind of test: AMP-dependent Kinase enzyme assay. An in vitro enzyme assay that detects ADP turnover that is directly proportional to AMPK activity. This uses naive AMPK that is activated during the assay with MK-8722. Conditions: 30 µM. It is filed as functional.

The target of test [4] is Sialic acid-binding Ig-like lectin 9 (Homo sapiens) (UniProt Q9Y336). Briefly: Hs-Siglec9 ALPHAscreen SOP 20170721. Particulars: 10 µM.
Chain of Sialic acid-binding Ig-like lectin 9 (Homo sapiens) (Q9Y336 whole entry): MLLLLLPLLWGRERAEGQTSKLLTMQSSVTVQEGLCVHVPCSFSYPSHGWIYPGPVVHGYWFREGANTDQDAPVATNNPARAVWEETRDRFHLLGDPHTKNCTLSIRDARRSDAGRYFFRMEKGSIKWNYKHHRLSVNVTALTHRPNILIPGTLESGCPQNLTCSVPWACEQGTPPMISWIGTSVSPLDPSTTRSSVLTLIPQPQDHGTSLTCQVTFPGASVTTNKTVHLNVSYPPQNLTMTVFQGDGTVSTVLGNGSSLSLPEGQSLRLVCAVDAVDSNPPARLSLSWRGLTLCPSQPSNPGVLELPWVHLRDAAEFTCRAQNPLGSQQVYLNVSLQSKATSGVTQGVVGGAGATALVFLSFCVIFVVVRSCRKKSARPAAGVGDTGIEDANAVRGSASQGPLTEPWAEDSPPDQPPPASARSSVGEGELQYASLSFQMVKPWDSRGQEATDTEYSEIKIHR
Another test relates to Trypanosoma cruzi. Briefly: Trypanosoma cruzi phosphomannomutase and mannose-1-phosphate guanylyltransferase assay. It is filed as functional. Conditions: 10 µM.
For test [5], the target named is T2, Arginase-2, mitochondrial (Homo sapiens) (UniProt P78540).
T2 sequence (whole entry): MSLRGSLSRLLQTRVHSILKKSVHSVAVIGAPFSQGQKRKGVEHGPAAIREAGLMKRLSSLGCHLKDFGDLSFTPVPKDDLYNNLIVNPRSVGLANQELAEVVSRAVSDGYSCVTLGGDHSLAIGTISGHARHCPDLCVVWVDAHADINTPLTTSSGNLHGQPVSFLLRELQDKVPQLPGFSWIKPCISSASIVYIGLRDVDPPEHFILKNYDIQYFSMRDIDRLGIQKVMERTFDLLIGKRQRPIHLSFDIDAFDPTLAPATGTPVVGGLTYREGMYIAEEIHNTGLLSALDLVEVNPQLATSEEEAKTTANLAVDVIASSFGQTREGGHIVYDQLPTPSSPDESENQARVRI
Kind of test: in vitro enzyme assay to detect the production of urea directly proportional to the activity of Arginase II. Note: in the data most compounds retested in dose-response had high values. It counts as functional. Conditions: 33.3 µM.

The target of test [6] is T3, Proteasome subunit beta (Trypanosoma cruzi) (UniProt O96673).
T3 sequence (whole entry): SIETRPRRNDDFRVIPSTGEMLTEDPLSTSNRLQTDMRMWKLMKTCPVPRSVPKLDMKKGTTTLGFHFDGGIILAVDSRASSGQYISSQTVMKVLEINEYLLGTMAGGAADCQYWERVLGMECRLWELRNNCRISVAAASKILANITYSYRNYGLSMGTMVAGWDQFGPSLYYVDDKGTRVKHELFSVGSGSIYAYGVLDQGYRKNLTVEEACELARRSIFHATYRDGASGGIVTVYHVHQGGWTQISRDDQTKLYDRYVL
Kind of test: Trypanosoma cruzi proteasome chymotrypsin-like activity (TcProtChymo) assay. Note: in the data most compounds retested in dose-response had high values. It is filed as functional. Conditions: 9.37 µM.

The species entered for a further test is Homo sapiens. Briefly: To identify inhibition of the IFN signalling (Jak-Stat) pathway via expression of an eGFP reporter gene under the control of an IFN-stimulated response element (ISRE) containing MxA promoter. It counts as functional. Particulars: 30 µM.
The target of test [7] is T4, Tyrosyl-tRNA synthetase, putative (Trypanosoma cruzi (strain CL Brener)) (UniProt Q4DSP6).
T4 sequence (whole entry): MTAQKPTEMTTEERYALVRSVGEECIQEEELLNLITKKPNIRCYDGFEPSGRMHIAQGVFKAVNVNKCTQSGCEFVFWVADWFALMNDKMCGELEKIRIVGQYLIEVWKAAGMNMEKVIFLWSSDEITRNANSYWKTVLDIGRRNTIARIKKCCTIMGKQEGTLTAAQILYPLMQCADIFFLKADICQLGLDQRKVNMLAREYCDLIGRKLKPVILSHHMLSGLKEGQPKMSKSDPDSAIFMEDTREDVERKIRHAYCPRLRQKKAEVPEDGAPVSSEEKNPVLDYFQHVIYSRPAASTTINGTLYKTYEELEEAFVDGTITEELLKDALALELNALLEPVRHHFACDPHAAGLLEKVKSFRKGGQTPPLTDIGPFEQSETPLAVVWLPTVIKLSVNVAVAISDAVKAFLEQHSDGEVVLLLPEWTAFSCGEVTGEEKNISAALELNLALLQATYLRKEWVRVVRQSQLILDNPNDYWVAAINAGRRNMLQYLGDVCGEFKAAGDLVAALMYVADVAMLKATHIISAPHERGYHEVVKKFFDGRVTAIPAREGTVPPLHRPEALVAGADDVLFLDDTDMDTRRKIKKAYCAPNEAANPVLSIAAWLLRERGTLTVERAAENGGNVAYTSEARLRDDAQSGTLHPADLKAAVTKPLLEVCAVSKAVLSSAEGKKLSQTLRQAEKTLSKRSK
Briefly: Trypanosoma cruzi tyrosyl tRNA synthetase (TcYRS) _High Tyrosine SOP. Note: in the data most compounds retested in dose-response had high values. It counts as functional. Particulars: 30 µM.

Test [8] has as its target T4, Tyrosyl-tRNA synthetase, putative (Trypanosoma cruzi (strain CL Brener)). Briefly: Trypanosoma cruzi tyrosyl tRNA synthetase (TcYRS) SOP. It is filed as functional. Conditions: 30 µM.
Test [9] concerns the target Chromo domain-containing protein 1 (Saccharomyces cerevisiae (strain ATCC 204508 / S288c) (Baker's yeast)) (UniProt P32657). Briefly: ScCHD-1 Enzyme Inhibition Assay. Note: in the data most compounds retested in dose-response had high values. It counts as functional. Particulars: 30 µM.

Experimental findings from ChEMBL document CHEMBL3988442, “University of Dundee, Small-Polar-MMV Screening Library” (2021) are described below.

Each structure is given as a SMILES string. For some of these results: Measured potencies and affinities stand elsewhere.

Chain of Chromo domain-containing protein 1 (Saccharomyces cerevisiae (strain ATCC 204508 / S288c) (Baker's yeast)) (P32657 whole entry, the tested form may be a part): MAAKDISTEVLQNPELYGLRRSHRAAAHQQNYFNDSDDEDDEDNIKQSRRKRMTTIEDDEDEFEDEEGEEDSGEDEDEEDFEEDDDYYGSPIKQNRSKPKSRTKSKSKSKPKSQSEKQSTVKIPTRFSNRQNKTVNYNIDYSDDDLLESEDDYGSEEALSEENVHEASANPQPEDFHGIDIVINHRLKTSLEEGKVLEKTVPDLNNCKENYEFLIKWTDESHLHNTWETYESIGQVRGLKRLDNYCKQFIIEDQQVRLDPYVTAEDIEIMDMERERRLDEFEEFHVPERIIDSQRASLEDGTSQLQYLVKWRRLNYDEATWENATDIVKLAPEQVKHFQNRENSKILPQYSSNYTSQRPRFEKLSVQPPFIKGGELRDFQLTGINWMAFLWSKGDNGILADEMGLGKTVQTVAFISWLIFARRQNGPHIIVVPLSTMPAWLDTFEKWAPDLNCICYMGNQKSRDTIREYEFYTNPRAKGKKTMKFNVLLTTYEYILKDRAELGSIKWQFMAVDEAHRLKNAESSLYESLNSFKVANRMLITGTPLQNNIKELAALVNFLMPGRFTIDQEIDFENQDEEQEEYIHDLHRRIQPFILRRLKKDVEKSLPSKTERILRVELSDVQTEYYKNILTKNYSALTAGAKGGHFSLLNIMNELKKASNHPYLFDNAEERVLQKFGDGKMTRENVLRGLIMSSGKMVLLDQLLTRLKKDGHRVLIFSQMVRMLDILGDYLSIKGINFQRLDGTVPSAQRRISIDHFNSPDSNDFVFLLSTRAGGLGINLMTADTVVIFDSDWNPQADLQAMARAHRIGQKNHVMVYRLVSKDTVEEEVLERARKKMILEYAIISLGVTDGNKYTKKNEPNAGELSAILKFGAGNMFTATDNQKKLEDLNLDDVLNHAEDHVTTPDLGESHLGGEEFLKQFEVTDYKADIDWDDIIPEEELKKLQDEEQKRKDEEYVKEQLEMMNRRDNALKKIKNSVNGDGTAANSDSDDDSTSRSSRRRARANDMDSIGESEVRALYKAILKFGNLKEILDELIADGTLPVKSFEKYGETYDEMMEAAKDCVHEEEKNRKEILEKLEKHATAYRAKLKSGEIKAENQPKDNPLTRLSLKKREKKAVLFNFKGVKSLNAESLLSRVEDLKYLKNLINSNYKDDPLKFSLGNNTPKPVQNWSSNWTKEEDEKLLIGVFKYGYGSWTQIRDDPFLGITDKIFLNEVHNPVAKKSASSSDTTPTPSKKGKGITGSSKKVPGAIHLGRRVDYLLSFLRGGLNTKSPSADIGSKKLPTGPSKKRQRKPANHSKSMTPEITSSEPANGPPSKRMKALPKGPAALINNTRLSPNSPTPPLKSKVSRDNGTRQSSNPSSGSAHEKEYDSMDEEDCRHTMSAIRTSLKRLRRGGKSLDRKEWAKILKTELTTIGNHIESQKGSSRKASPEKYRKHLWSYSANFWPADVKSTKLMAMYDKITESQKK
Chain of Protein translocase subunit SecA (Escherichia coli (strain K12)) (P10408 whole entry): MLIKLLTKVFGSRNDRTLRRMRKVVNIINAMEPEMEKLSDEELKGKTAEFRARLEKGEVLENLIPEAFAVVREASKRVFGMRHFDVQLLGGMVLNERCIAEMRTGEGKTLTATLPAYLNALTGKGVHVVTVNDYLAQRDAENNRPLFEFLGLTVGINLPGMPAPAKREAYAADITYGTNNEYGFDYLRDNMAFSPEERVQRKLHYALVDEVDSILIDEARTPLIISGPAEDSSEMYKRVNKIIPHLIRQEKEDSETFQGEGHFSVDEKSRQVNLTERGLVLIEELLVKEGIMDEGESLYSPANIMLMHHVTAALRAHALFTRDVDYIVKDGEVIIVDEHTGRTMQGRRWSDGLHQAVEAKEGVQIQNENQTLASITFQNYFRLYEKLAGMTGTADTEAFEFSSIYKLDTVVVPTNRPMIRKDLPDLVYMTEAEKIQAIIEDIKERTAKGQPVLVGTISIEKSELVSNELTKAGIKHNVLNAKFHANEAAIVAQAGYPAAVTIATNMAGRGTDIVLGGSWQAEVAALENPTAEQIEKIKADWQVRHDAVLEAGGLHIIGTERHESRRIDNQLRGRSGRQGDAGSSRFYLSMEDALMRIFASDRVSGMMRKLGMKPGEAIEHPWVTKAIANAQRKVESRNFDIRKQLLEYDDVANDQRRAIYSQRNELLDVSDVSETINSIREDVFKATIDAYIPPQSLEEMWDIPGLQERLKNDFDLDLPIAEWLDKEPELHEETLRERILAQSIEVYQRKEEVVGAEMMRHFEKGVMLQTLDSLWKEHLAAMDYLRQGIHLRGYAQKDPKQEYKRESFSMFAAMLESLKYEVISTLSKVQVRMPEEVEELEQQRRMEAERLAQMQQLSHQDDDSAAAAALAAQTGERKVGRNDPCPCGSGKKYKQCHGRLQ

Consider `Cc1ccc(CC(=O)N2Cc3nccn3CC(CN(C)C)C2)cc1` (stereo unspecified), for which the Percent Effect is 2.93% in [1]; 11% in test [2]; -4.31% in test [3]; 9.23% in test [4]; 0.198% with Trypanosoma cruzi; 5.59% in [5]. Further, the Percent Effect in [6] was 15.3%; in the test listed under Homo sapiens, 20.1%; in test [7], 8.33%; in test [8] it was 16.1%; in test [9] it was -2.84%.

Take `CCn1cc(CN2CCCn3nc(CNC(=O)C4CCC4)cc3C2)cn1`: the Percent Effect is -2.37% in test [1]; 10.4% in [2]; 0.185% in test [3]; 10.6% in test [4]; 4.42% with Trypanosoma cruzi; -6.9% in [5]. For the same molecule, the Percent Effect in [6] is 18.5%; in the test filed under Homo sapiens, -4.18%; in test [7] it was 6.45%; in test [8], 13.6%; in [9], -3.28%.

In the case of `CC(C)CN1C(=O)C2(CCN(Cc3nccs3)C2)c2ccccc21` (stereo unspecified), the Percent Effect in test [1] was -1.96%; in test [2], 5.41%; in test [3] it was -2.39%; in test [4] it was 1.8%; in the test with Trypanosoma cruzi it was -5.08%; in [5] it was 5%. Further, the Percent Effect in [6] is 16.1%; in the test listed under Homo sapiens, 37.2%; in test [7] it was 3.96%; in test [8], 3.66%; in [9], -5.7%.

`c1cc2nccc(CC3CCCN(Cc4ncc[nH]4)CC3)c2cn1` (stereo unspecified): the Percent Effect was -2.14% in [1]; 9.46% in [2]; 4.64% in test [3]; 12.8% in [4]; 5.34% in the test with Trypanosoma cruzi; -2.09% in [5]. For the same molecule, the Percent Effect in test [6] is 9.98%; in the test listed under Homo sapiens it was 12.3%; in test [7] it was 11.8%; in test [8], 24.7%; in test [9] it was -17.2%.

In the case of `CN(C)C(CNC(=O)NCCc1cccc(O)c1)c1ccco1` (stereo unspecified), the Percent Effect is -1.55% in test [1]; 5.41% in test [2]; 0.167% in test [3]; 22.4% in test [4]; 3.81% in the test with Trypanosoma cruzi; 6.7% in test [5]. The Percent Effect in test [6] is 13%; in the test listed under Homo sapiens, -1.66%; in test [7] it was 0%; in test [8], 6.17%; in test [9] it was -9.98%.

With `Cn1ccc(NC(=O)Cc2cccc(F)c2)n1`, the Percent Effect is -2.82% in test [1]; 5.41% in test [2]; 2.46% in test [3]; -6.52% in [4]; 3.71% with Trypanosoma cruzi; -3.33% in [5]. The Percent Effect amounted to 12.3% in [6]; 15% in the test filed under Homo sapiens; 12.9% in test [7]; 13.4% in test [8]; 113% in [9].

In the case of `Cc1ccc2cnn(CCC(=O)NCc3c(C)nn(C)c3C)c2c1`, the Percent Effect is -6.31% in test [1]; 2.6% in test [2]; 0.586% in test [3]; 1.87% in test [4]; 0.492% in the test on Trypanosoma cruzi; -1.38% in [5]. The Percent Effect is 8.98% in test [6]; 7.06% in the test listed under Homo sapiens; 3.23% in [7]; 6.17% in test [8]; -1.97% in test [9].

As for `COC(=O)c1sccc1NC(=O)C1CCCN1C(=O)c1ccco1` (stereo unspecified), the Percent Effect in test [1] was -0.782%; in test [2], -15.3%; in [3] it was 13.2%; in test [4] it was -14.9%; in the test on Trypanosoma cruzi, -8.84%; in [5], -3.53%. The Percent Effect was 20.4% in test [6]; 1.28% in the test filed under Homo sapiens; -3.16% in test [7]; 2.56% in test [8]; -2.51% in test [9].

For the molecule `CC(NC(=O)NCCCn1ccnc1)c1ccc2c(c1)OCCCO2` (stereo unspecified), the Percent Effect is -3.41% in [1]; 2.7% in test [2]; -7.49% in [3]; -2.67% in [4]; -8.08% in the test with Trypanosoma cruzi; 5.36% in test [5]. The Percent Effect in [6] is -0.539%; in the test filed under Homo sapiens, 12.7%; in test [7], 1.98%; in test [8] it was 1.22%; in test [9], 2.18%.

On to `Cc1ccc(CNC2CCN(CCc3ccncc3)CC2)cc1C`, for which the Percent Effect in test [1] is -4.25%; in test [2] it was -5.41%; in [3] it was -4.58%; in test [4], 7.82%; in the test with Trypanosoma cruzi, 5.47%; in test [5] it was 18.8%. The Percent Effect in test [6] is 5.5%; in the test listed under Homo sapiens, -6.77%; in [7] it was 2.97%; in [8], 8.54%; in test [9], 29.8%.

For the molecule `CC(C)Cc1cc(NC(=O)c2ccc[nH]2)n(C)n1`, the Percent Effect is -5.53% in [1]; 5.2% in test [2]; 3.29% in test [3]; 6.59% in [4]; -5.24% in the test with Trypanosoma cruzi; -5.34% in test [5]. In addition, the Percent Effect in test [6] was -0.169%; in the test filed under Homo sapiens it was 0.305%; in test [7], 5.83%; in [8] it was 14.6%; in [9], -7.26%.
